Results with a measured potency or affinity are listed apart. Records with an inconclusive call do not appear. Activity calls are given as the source filed them.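 How the source made its calls: active means fitted half-maximal concentration no higher than twice the top tested dose, in every repeat run; inconclusive means repeat runs disagree, poor fit, or flat partial inhibition; inactive means the rest.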
These compounds were tested against Endoplasmic reticulum aminopeptidase 1 (Homo sapiens) (UniProt Q9NZ08) (assay: inhibition of human ERAP1 enzyme activity – biochemical, cherry-pick, set 2, plate reader, dose response (AID 743314;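 further: 0% = neutral control wells and -100% = L-leucinethiol positive control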)). Details: Recombinant ERAP1, Leu-AMC fluorescence, 60 min; series mostly up to 11 µM; activity change, negative = inhibition: at the top concentration.
Chain of Endoplasmic reticulum aminopeptidase 1 (Homo sapiens) (Q9NZ08 whole entry, looked up): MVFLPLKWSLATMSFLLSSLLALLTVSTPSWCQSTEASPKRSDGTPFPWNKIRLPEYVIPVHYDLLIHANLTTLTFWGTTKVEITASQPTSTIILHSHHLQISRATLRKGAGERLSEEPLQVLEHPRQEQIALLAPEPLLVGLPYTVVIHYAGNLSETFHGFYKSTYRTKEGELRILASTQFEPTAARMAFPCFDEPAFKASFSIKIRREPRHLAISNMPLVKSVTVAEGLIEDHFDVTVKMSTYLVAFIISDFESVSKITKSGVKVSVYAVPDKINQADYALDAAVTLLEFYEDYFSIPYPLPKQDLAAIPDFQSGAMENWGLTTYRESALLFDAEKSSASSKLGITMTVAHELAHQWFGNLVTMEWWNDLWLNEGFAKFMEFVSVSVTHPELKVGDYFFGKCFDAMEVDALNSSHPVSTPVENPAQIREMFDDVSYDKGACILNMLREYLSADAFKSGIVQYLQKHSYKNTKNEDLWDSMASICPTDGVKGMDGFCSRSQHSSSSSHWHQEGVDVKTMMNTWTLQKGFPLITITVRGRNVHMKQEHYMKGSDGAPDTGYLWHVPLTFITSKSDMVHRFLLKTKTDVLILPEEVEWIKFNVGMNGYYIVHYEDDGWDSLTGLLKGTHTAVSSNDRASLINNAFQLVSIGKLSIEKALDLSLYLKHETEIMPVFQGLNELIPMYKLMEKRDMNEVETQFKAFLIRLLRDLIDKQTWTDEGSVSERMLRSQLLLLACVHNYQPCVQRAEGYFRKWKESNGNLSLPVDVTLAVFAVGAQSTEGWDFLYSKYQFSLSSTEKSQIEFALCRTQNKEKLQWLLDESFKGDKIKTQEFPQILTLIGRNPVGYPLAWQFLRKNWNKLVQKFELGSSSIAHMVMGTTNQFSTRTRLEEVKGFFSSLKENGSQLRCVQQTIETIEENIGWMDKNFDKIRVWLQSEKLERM

Activity change, negative = inhibition, inactive:
CC(OC(=O)c1cc(=O)[nH]c2ccccc12)C(=O)Nc1ccccc1F (centres undefined) 3.54%
CC(=O)Oc1cc2oc(=O)cc(C)c2cc1Cl 264%
C[C@H](CO)N1C[C@H](C)[C@@H](CN(C)C(=O)Nc2ccccc2)Oc2ccc(NC(=O)Nc3cccc4ccccc34)cc2C1=O 8.85%
COc1ccc(CN(C)C[C@H]2OCCCC[C@H](C)Oc3ccc(NS(=O)(=O)c4cccs4)cc3C(=O)N([C@H](C)CO)C[C@@H]2C)cc1 50.9%
CC(C)NC(=O)C1C(c2ccc(C(F)(F)F)cc2)=Nc2ccccc2N1C(=O)c1ccco1 (centres undefined) 4.24%
CCc1cc(=O)oc2c(CNCc3ccccc3F)c(O)c(Cl)cc12 29.9% [at 5.6 µM]
CC(C)[C@H](NC(N)=O)C(=O)NNC(=O)COc1cccc(C(F)(F)F)c1 -4.59%
COc1ccc(CN(C)C[C@H]2Oc3ccc(NS(=O)(=O)c4ccc(C)cc4)cc3C(=O)N([C@@H](C)CO)C[C@@H]2C)cc1 20.6%
CN(c1ccccc1)S(=O)(=O)c1cc(C(=O)OCC(=O)N2CCN(C(=O)c3ccco3)CC2)ccc1Cl -3.85%
Cc1cc(C)n2nc(C(=O)N3CCN(c4ccc([N+](=O)[O-])cc4)CC3)nc2n1 -1.94%
Cc1ccc(CN2C(=O)CCC2C(=O)NCCN2CCN(c3cccc(Cl)c3)CC2)cc1 (centres undefined) 5.74%
COc1ccc2c3c([nH]c2c1)[C@H](CO)N(CC1CC1)CC31CCN(C(=O)c2ccccc2F)CC1 30.8%
COc1ccccc1-c1cn(CC[C@H]2CC[C@H](NS(=O)(=O)c3ccccc3C)[C@@H](CO)O2)nn1 20.2%
C[C@@H]1CN([C@H](C)CO)C(=O)c2cccc(NC(=O)Nc3ccccc3)c2O[C@@H]1CN(C)Cc1ccc(C(=O)O)cc1 54.7%
Cc1noc(C)c1NC(=O)N(C)C[C@@H]1Oc2c(NC(=O)Nc3ccc(F)cc3)cccc2C(=O)N([C@H](C)CO)C[C@H]1C 45.2%
C[C@H](CO)N1C[C@H](C)[C@@H](CN(C)S(=O)(=O)c2ccccc2)Oc2ccc(NC(=O)CCN3CCOCC3)cc2C1=O 17.7%
CCCC#Cc1ccc(CC[C@H]2O[C@H]3CC[C@H](CO)O[C@H]3C[C@@H]2NC(=O)CN2CCOCC2)cc1 8.84%
CCN1CCCC1CNS(=O)(=O)c1cccc(C(F)(F)F)c1 (centres undefined) -3.89%
C[C@H](CO)N1C[C@H](C)[C@H](CN(C)Cc2ccc(C(=O)O)cc2)Oc2c(NC(=O)Nc3ccccc3)cccc2C1=O 59.2%
O=C(CC1CC1)N1[C@H](CO)[C@@H](c2ccccc2)C12CN(Cc1cc(F)ccc1F)C2 12.9%
C[C@H](CO)N1C[C@H](C)[C@H](CN(C)C(=O)Nc2ccc(F)cc2)Oc2ccc(NC(=O)CCN3CCOCC3)cc2C1=O 5.52% [at 10 µM]
CN1[C@H](C(=O)N2CCCCC2)[C@@H](CO)[C@@H]2Cn3c(ccc(/C=C/c4ccccc4)c3=O)[C@@H]21 5.94% [at 5.6 µM]
COc1ccc2c3c([nH]c2c1)[C@@H](CO)N(Cc1ccccc1)CC31CN(C)C1 -25.8%
CN(C(=O)CSc1nnc(C(F)(F)F)n1C)c1c(N)n(Cc2ccccc2)c(=O)[nH]c1=O 6.68%
Cn1cnc(C(=O)N2CCN(C(=O)OC(C)(C)C)CC2)c1C(=O)N1CCN(C(=O)OC(C)(C)C)CC1 -10.3%
CC(=O)N(C)C[C@H]1Oc2cc(C#CC(C)C)ccc2S(=O)(=O)N([C@@H](C)CO)C[C@H]1C 37.2%
C[C@H]1CN([C@@H](C)CO)C(=O)c2cc(NC(=O)CCN3CCOCC3)ccc2O[C@@H]1CN(C)S(=O)(=O)c1ccccc1 22.3%
COc1ccc(NC(=O)N[C@@H]2CC[C@@H](CCn3cc(-c4ccc(F)cc4)nn3)O[C@H]2CO)cc1 32.5%
Cc1ccc(NC(=O)C2CCN(C(=O)c3cccs3)CC2)c(C)c1 -4.73%
C[C@H]1CN([C@@H](C)CO)C(=O)c2cccc(NC(=O)Nc3ccc(F)cc3)c2O[C@@H]1CN(C)C(=O)Nc1ccc2c(c1)OCO2 51%
C[C@H]1CN([C@@H](C)CO)C(=O)Cc2cc(NC(=O)Nc3cccc4ccccc34)ccc2O[C@@H]1CN(C)Cc1ccc(C(=O)O)cc1 19.6%
C[C@@H]1CN([C@H](C)CO)C(=O)c2cccc(NC(=O)Nc3ccc(C(F)(F)F)cc3)c2O[C@H]1CN(C)C 38.7% [at 10 µM]
C[C@@H]1CCCCO[C@H](CN(C)C)[C@H](C)CN([C@@H](C)CO)C(=O)c2cc(NS(=O)(=O)c3ccc(Cl)cc3)ccc2O1 41.9%
CCCCCn1c(=NC(=O)c2ccco2)c(C(=O)OCC)cc2c(=O)n3ccccc3nc21 -30.4%
